Rows were chosen to be rich in hits. Some 1.8% of all compounds tested hit in one or more screens of this group.
PHOSPHO1 inh = blocks human PHOSPHO1 phosphatase activity; recombinant PHOSPHO1, absorbance phosphatase assay; Q8TCT1; 290,000 compounds, 1.1% hits; inhibition, % at 13.3 µM; in the data active = inhibition above about 60%
Target sequence (Q8TCT1 whole entry, looked up): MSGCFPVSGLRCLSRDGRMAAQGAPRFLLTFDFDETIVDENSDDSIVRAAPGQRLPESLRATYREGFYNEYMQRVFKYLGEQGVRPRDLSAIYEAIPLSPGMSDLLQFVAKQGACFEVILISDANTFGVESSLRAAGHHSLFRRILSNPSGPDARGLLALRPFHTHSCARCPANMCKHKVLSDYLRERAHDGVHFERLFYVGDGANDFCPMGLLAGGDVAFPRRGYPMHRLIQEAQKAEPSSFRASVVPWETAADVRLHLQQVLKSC
pCIP destab = compounds decreasing mouse p/CIP protein stability. Q05BA5. F442A p/CIP-EGFP cells, EGFP fluorescence, 16 h. decrease of EGFP signal, % at 10 µM. 290,000 compounds, 0.01% hits. AID 1984;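 active = EGFP signal decrease of at least 30% at 10 µM or well 3 SD below plate mean, unless failing retest; inactive = the rest, including hits failing retest or dose response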
SUMO HTRF inh = SUMOylation inhibition. inhibition, % at 35 µM. HTRF SUMOylation assay, SAE1/SAE2 + UBC9, in vitro. P63279. 290,000 compounds, 0.36% hits; in the data active = inhibition above about 50%, passing the limit was not always enough
Target sequence (P63279 whole entry, looked up): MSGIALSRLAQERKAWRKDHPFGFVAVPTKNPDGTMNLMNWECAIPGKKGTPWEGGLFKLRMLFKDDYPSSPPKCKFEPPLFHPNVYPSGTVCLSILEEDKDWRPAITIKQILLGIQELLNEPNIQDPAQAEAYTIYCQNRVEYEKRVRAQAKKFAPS
NadD block = NadD (S. aureus) enzyme inhibition. purified NadD enzyme, colorimetric absorbance read-out. AID 602399. 360,000 compounds, 0.78% hits. inhibition, % at 20 µM; in the data active = inhibition above about 26%
Of the large screens only hits and unclear results are named; the others gave an inactive call.

CC(=O)NCCNc1nc(NC(C)C)nc2cc(-c3ccccc3)sc12	none (no result: PHOSPHO1 inh, pCIP destab, SUMO HTRF inh)
Nc1ccc(-n2nc3ccccc3n2)cc1	none (no result: PHOSPHO1 inh, pCIP destab, SUMO HTRF inh)
O=C(Nc1ccc(Oc2ccccc2)cc1)c1csc(COCCO)n1	none (no result: PHOSPHO1 inh, pCIP destab, SUMO HTRF inh)
CCN(CC)C(=O)NC1CCCCCCC1	PHOSPHO1 inh 60
CC(C)n1nnnc1C1c2ccccc2C(=O)N1Cc1ccco1 (centres undefined)	none (no result: PHOSPHO1 inh, pCIP destab, SUMO HTRF inh)
O=C(NC1CCOC1=O)OCc1ccccc1 (centres undefined)	none (no result: PHOSPHO1 inh, pCIP destab, SUMO HTRF inh)
CC(C)C[C@@H](CN1CCC[C@@H]1CN1C(=S)NC[C@@H]1Cc1ccccc1)N1C[C@H](Cc2ccc(O)cc2)N(CCc2ccccc2)C1=S	none (no result: PHOSPHO1 inh, pCIP destab, SUMO HTRF inh)
CCCCCCCc1nc2c(=O)n(C)c3ccccc3c2o1	PHOSPHO1 inh 63
S=C(Nc1ccc2cn[nH]c2c1)Nc1ccccc1Cl	SUMO HTRF inh 88
CC(C)n1c(=N)c(C(=O)NCCc2ccccc2)cc2c(=O)n3ccccc3nc21	PHOSPHO1 inh 63.0
CCOc1cccc(C2C(C(=O)c3ccc(C)o3)=C(O)C(=O)N2c2nccs2)c1 (centres undefined)	PHOSPHO1 inh 71
Cc1ccc(C(O)c2ncc(-c3cccc(C(F)(F)F)c3)[nH]2)cc1F (centres undefined)	none (no result: PHOSPHO1 inh, pCIP destab, SUMO HTRF inh)
COc1ccccc1/C=C1\SC(=S)N(CCC(=O)NNC(=O)c2ccccc2O)C1=O	NadD block 32
Cc1ccc(C(=O)NC(=S)N2CC(C)OC(C)C2)cc1[N+](=O)[O-] (centres undefined)	PHOSPHO1 inh 90
CCn1ncc(-c2csc(N)n2)c1C	none
COc1ccc(S(=O)(=O)N2CCC(C(=O)NCCC(=O)NCc3ccccn3)CC2)cc1	none (no result: PHOSPHO1 inh, pCIP destab, SUMO HTRF inh)
O=C(NCCN1CCOCC1)c1ccncc1	none
O=C(O)C1Nc2c(O)cccc2C2C=CCC12 (centres undefined)	SUMO HTRF inh 97, NadD block 40
CCOC(=O)c1[nH]c2ccccc2c1N=CN(C)C	none (no result: PHOSPHO1 inh, pCIP destab, SUMO HTRF inh)
COC(=O)[C@]12CCCCC=C1N(Cc1ccco1)C(=O)[C@H](CC(=O)NCc1cccs1)C2	none (no result: PHOSPHO1 inh, pCIP destab, SUMO HTRF inh)
O=C1c2ccccc2C(=O)N1CCSc1ncn[nH]1	none
O=C(c1ccc(Cl)cc1)C1C2C(=O)N(c3ccccc3)C(=O)C2C2CCCN21 (centres undefined)	PHOSPHO1 inh 83.6
CCCCCCC#Cc1cncc(C(=O)NNC(=O)Nc2cc(Cl)cc(Cl)c2)c1	SUMO HTRF inh 62
COc1ccccc1-c1n[nH]c(=S)n1-c1ccccc1	PHOSPHO1 inh 89.4
O=C(COC(=O)c1cn(-c2ccccc2)nc1-c1cccs1)NC1CC1	PHOSPHO1 inh 65
COc1cccc(/C=N/NC(=O)c2[nH]c(C)c(C(=O)N/N=C/c3cccc(OC)c3O)c2C)c1O	NadD block 35
CC(=O)C1=C(C)NC(SCC(=O)c2ccc(Cl)cc2)=C(C#N)C1CC(C)C (centres undefined)	PHOSPHO1 inh 87.4
O=C1C(NS(=O)(=O)c2cccs2)=C(N2CCN(c3ccccc3)CC2)C(=O)c2ccccc21	PHOSPHO1 inh 76
O=C(O)CN1C(=O)/C(=C\c2cn(-c3ccccc3)nc2-c2ccccc2)SC1=S	NadD block 31.2
CSCSC1=C(C#N)C(c2ccccc2Cl)C(C(C)=O)=C(C)N1 (centres undefined)	PHOSPHO1 inh 93.2
COc1ccc(C(=O)Nc2nc(OCC(F)(F)F)cnc2/C=C\c2ccccc2)c(OC)c1	none (no result: PHOSPHO1 inh, pCIP destab, SUMO HTRF inh)
O=C(O)c1oc2ccccc2c1CSc1ccc(Cl)cc1	none
CC1CCC/C(=C\Nc2ccc(O)cc2)C1=O (centres undefined)	PHOSPHO1 inh 69.5
N#C/C(=C\c1cc([N+](=O)[O-])c(N2CCCCC2)cc1N1CCCCC1)c1nn(-c2ccccc2)c(N)c1C#N	NadD block 42
Cc1cccc(N=C2NC(=O)/C(=C/C=C/c3ccco3)S2)c1	NadD block 32
COC(=O)c1cn(CC(=O)N2C(C)CCCC2C)c2ccccc12 (centres undefined)	none
COc1ccc(-c2n[nH]c(=S)n2CC(C)C)cc1	PHOSPHO1 inh 96.9
CCCC(=O)NC(c1ccccc1Cl)c1ccc2cccnc2c1O (centres undefined)	SUMO HTRF inh 93
CCOc1ccc(-c2nnc(SCc3nc4ccccc4[nH]3)n2N)cc1	PHOSPHO1 inh 76.4
CCC(C)(C)NC(=O)C1CCCN(S(=O)(=O)c2ccc3c(c2)CC(C)N3C(=O)C2CC2)C1 (centres undefined)	PHOSPHO1 inh 63
CCC(=O)NC(c1ccc(Cl)cc1Cl)c1ccc2cccnc2c1O (centres undefined)	SUMO HTRF inh 50

Screening data: PubChem, Sanford-Burnham Center for Chemical Genomics
